# Measurements from the supplement of paper PMC13380429.
# Structures can show the parent of a compound that is named as a salt.
# Legend:
# [1] = tested on: Vero E6 infected with SARS-CoV-2; test: morphology score (similarity to uninfected cells); higher = more like uninfected cells; details: 24 h
# [2] = tested on: Vero E6 infected with SARS-CoV-2; test: SARS-CoV-2 infection rate relative to infected DMSO; higher = more infection, active = 60 or less; details: 24 h
SMILES,morphology score [1],SARS-CoV-2 infection rate [2]
CC(C)(Oc1ccc(C(=O)c2ccc(Cl)cc2)cc1)C(=O)O [fenofibric-acid] (10 µM),0.137,97% (inactive)
CN(C)CC/C=C1/c2ccccc2COc2ccc(CC(=O)O)cc21 [Olopatadine hydrochloride (Opatanol)] (10 µM),0.105,111% (inactive)
Cn1nnc(-c2ccc(-c3ccc(N4C[C@H](COP(=O)(O)O)OC4=O)cc3F)cn2)n1 [tedizolid-phosphate] (10 µM),0.194,88% (inactive)
CC(=O)OCC(=O)NCCCOc1cccc(CN2CCCCC2)c1 [roxatidine-acetate] (10 µM),0.0141,110% (inactive)
Cc1cc(C(=O)Nc2nc3cccc(Cl)c3n2[C@@H]2CCCCN(C(=O)/C=C/CN(C)C)C2)ccn1 (0.833333 µM),-0.2,110% (inactive)
CC(C)=CCC[C@]1(C)C=Cc2c(O)c3c(c(CC=C(C)C)c2O1)O[C@]12C(=C[C@@H]4C[C@H]1C(C)(C)O[C@@]2(C/C=C(/C)C(=O)O)C4=O)C3=O [gambogic-acid] (10 µM),0.0235,106% (inactive)
"Cl/C=C\C[N+]12CN3CN(CN(C3)C1)C2 [1-((Z)-3-chloroallyl)-1,3,5,7-tetraazaadamantan-1-ium] (10 µM)",0.0348,99% (inactive)
CCC[C@@H]1CC(=O)N([C@@H](CC)C(N)=O)C1 [Brivaracetam] (10 µM),0.0266,111% (inactive)
Cc1c(-c2ccccc2)oc2c(C(=O)OCCN3CCCCC3)cccc2c1=O [flavoxate] (10 µM),0.4,88% (inactive)
CNC(=O)c1ccc2cc([C@@]3(O)CCn4cncc43)ccc2c1 [orteronel] (10 µM),0.0827,106% (inactive)
c1ccc(NCc2ccc(CNc3ccccn3)cc2)nc1 (10 µM),-0.0443,102% (inactive)
CN1[C@@H]2CC[C@H]1C[C@@H](OC1c3ccccc3CCc3ccccc31)C2 [deptropine] (0.833333 µM),0.24,100% (inactive)
O=C(Cc1cccc(OC(F)(F)F)c1)Nc1ccc(CCCCc2nnc(NC(=O)Cc3ccccn3)s2)nn1 (10 µM),-0.0099,104% (inactive)
Cc1c(Cc2ccc3ccccc3n2)c2cc(F)ccc2n1CC(=O)O (10 µM),0.0108,102% (inactive)
CO[C@H]1/C=C/O[C@@]2(C)Oc3c(C)c(O)c4c(O)c(cc(O)c4c3C2=O)NC(=O)/C(C)=C\C=C\[C@H](C)[C@H](O)[C@@H](C)[C@@H](O)[C@@H](C)[C@H](OC(C)=O)[C@@H]1C [rifamycin-sv] (10 µM),0.117,94.2% (inactive)
CC(C)N(CCC(=O)c1ccc2ccccc2c1)Cc1ccccc1 (10 µM),0.0866,104% (inactive)
CNC(=O)[C@H](Cc1ccccc1)NC(=O)[C@H](CC(C)C)[C@H](CSc1cccs1)C(=O)NO [batimastat] (10 µM),0.0292,104% (inactive)
CCOc1cccc(NC(=O)c2ccc(N3CCCC3)c(C(F)(F)F)c2)c1 (10 µM),0.0793,102% (inactive)
O=CN1CCC(C(=O)NCCN2CCC(=C3c4ccccc4C=Cc4ccccc43)CC2)CC1 (10 µM),0.0149,100% (inactive)
CCC[C@@H](NC(=O)N1C(=O)C(CC)(CC)[C@@H]1Oc1ccc(C(=O)N2CCN(C)CC2)cc1)c1ccc2c(c1)OCO2 (10 µM),0.171,109% (inactive)
O=c1oc2cc(O)ccc2s1 [tioxolone] (10 µM),0.0494,104% (inactive)
CC(C)=CCc1c(O)cc(O)c2c(=O)c(O)c(-c3ccc(C(F)(F)F)cc3)oc12 (0.833333 µM),0.14,104% (inactive)
Nc1ccc2ncnc(NCCc3ccc(Oc4ccccc4)cc3)c2c1 (10 µM),-0.17,102% (inactive)
CO[C@H]1CC[C@@H](C(=O)c2ccc3nc4c(cc3c2)CCCO4)CC1 (10 µM),0.0672,104% (inactive)
CN=C(N)NCCC[C@H](N)C(=O)O [L-monomethylarginine] (10 µM),0.197,97% (inactive)
CC1(C)CCC(C)(C)c2cc(C(=O)Nc3ccc(C(=O)O)cc3)ccc21 (10 µM),-0.326,112% (inactive)
CN(C)C(=O)COC(=O)Cc1ccc(OC(=O)c2ccc(NC(=N)N)cc2)cc1 [Camostat mesylate] (10 µM),0.0371,104% (inactive)
